Test results reported in PubChem BioAssay AID709 (SRMLSC, 2007).
About 3,600 (5.5%) of roughly 65,000 compounds were called active.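 The calls were made as follows: active = at 10 µM, mean starting fluorescence two-fold or more over control wells; inactive = the rest.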 This excerpt belongs to a sample that is enriched for actives. Where a SMILES comes first, the peptide text is derived from it. The star is where a group is joined. Bz = O=C(c1ccccc1)*

Assay: intrinsic fluorescence of library compounds, ex339/em460 – biochemical, MLSMR library, data from DPM-DC assay, artefact control, profiling panel (AID 709);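 also: signal is the first read of a kinetic run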
Details: compound autofluorescence, ex339/em460 nm, NADH buffer; at 10 µM; stronger effect = higher value; 1 = no-compound wells, NADH background

Structure (SMILES) | fluorescence fold increase
Cc1cc(C(=O)O)c(S(C)(=O)=O)s1 | 1.04 (inactive)
Cc1ccc2c(c1)N(CCCC(=O)NCc1cccnc1)C(=O)CO2 | 1.1 (inactive)
COc1ccc(C(=O)Nc2cccnc2)cc1C(=O)Nc1cccnc1 | 1.05 (inactive)
CC(=O)Cc1nsc(NC(=O)c2ccc(COc3ccc(C)cc3)o2)n1 | 1.06 (inactive)
Cc1cc(C)c2c(c1)cc(C)c1nnc(SCC(=O)Nc3cc(C)on3)n12 | 1.09 (inactive)
Cc1cccc(N)c1SC1CCCCC1O (stereo unspecified) | 1.03 (inactive)
CCCCOc1ccc(Cl)cc1CSc1nncn1N | 1.07 (inactive)
O=C(COC(=O)c1ccc(Oc2ccccc2)cc1)Nc1nnc(-c2ccccc2)o1 | 1.19 (inactive)
COc1ccc(OC)c(-n2cc3c(=O)n(C)c(=O)n(C)c3c2)c1 | 1.3 (inactive)
Cc1ccc2nc(-c3ccc(SCC(=O)Nc4cc(C)on4)nc3)[nH]c2c1 | 3.38 (active)
N#Cc1c2c(c(N3CCN(CCO)CC3)n3c1nc1ccccc13)CCCC2 | 1.53 (inactive)
O=S(=O)(NCc1ccc2c(c1)OCO2)c1cccc2nsnc12 | 1.04 (inactive)
COc1ccc2[nH]c(=O)c(-c3noc(-c4ccc(F)cc4)n3)cc2c1 | 1.38 (inactive)
Cc1ccc2oc(=O)c3cnn(CC(=O)N4CCCCCC4)c3c2c1 | 1.04 (inactive)
c1ccc(Nc2n[nH]nc2-c2ccccc2)cc1 | 1.07 (inactive)
COc1ccc(CCNC(=O)CSc2nnc(-c3cccc(F)c3)o2)cc1OC | 1.07 (inactive)
CO/N=C(\C(=O)N[C@@H]1C(=O)N2C(C(=O)O)=C(COC(C)=O)CS[C@H]12)c1csc(N)n1 (stereo in doubt) | 1.08 (inactive)
Nc1cc(=O)nc(SCc2ccccc2)n1Cc1ccco1 | 1.05 (inactive)
O=C1C=C(NCCNc2c(F)c(F)c(CO)c(F)c2F)CCC1 | 1.14 (inactive)
O=C1c2ccccc2C(O)N1Cc1ccccc1Cl (stereo unspecified) | 1.04 (inactive)
CCn1nc(C(=O)OCC(=O)N2c3ccccc3CC2C)c2ccccc2c1=O (stereo unspecified) | 1.05 (inactive)
COCCNC(=S)c1ccc(OC)cc1 | 1.02 (inactive)
O=C(CSc1nnc(-c2ccccn2)n1-c1ccccc1)Nc1ccc2c(c1)OCO2 | 1.08 (inactive)
Cn1c(CCN2CCCCCC2)nc2cc(NC(=O)Nc3ccccc3)ccc21 | 1.24 (inactive)

Structure (SMILES) | fluorescence fold increase
Cc1cc(NC(=O)c2cnn3cccnc23)n(-c2ccccc2)n1 | 1.13 (inactive)
CC1(C)Cc2cccc(OCC(=O)Nc3nccs3)c2O1 | 1.08 (inactive)
CSc1nc(N)c(C#N)c(-c2ccccc2Cl)c1C#N | 1.19 (inactive)
COc1cc2[nH]c(=O)n(CCC(=O)NC3CCN(Cc4ccccc4)CC3)c(=O)c2cc1OC | 1.46 (inactive)
COc1cccc(N2CCN(C3CC(=O)N(c4ccc(Cl)cc4)C3=O)CC2)c1 (stereo unspecified) | 1.12 (inactive)
CC1(C)CC(=O)NC=C(c2ccccc2)C1 | 1.06 (inactive)
COc1ccc(Cl)cc1S(=O)(=O)N1CCN(CC(=O)C(C)(C)C)CC1 | 0.9 (inactive)
CC(=O)c1cc2c(cc1N)OCO2 | 1.13 (inactive)
Cc1cccc(Cn2c(SCCO)nc3c2c(=O)n(C)c(=O)n3C)c1 | 0.95 (inactive)
CCCOC(=O)Nc1sc2c(c1C(=O)OCC)CCC2 | 1.1 (inactive)
Fc1ccc(-c2nnc3sc(-c4ccc5c(c4)OCO5)nn23)cc1 | 2.05 (active)
CCOC(=O)c1ccc(COC(=O)c2cc(=O)[nH]c3ccccc23)o1 | 2.1 (active)
CN1CCN(CCCNC(=O)c2cc3c(=O)oc4ccccc4c3s2)CC1 | 1.53 (inactive)
O=C(OCC(=O)N1CCN(C(=O)c2ccco2)CC1)c1ccccc1Cc1ccccc1 | 0.99 (inactive)
CCc1ccc2oc(=O)cc(CN3CCCCC3C)c2c1 (stereo unspecified) | 1.11 (inactive)
Cc1nc(NCc2ccccc2)c(C(N)=O)c2c1COC(C)(C)C2 | 1.89 (inactive)
Cc1nc(N2CCN(c3ncccn3)CC2)c2oc3ccccc3c2n1 | 1.16 (inactive)
COCCCNC(=O)CSc1nc2ccc(N3CCOCC3)cc2c(=O)n1CCc1ccccc1 | 2.61 (active)
Cc1nnc(SCC(=O)Nn2cnnc2)s1 | 1.03 (inactive)
CCN(CC)CCNC(=O)C1c2ccccc2C(=O)N(C)C1c1cn(C)c2ccccc12 (stereo unspecified) | 1.07 (inactive)
COc1ccc(C(C(O)C(=O)c2c[nH]c3ccccc23)N2CCN(c3ccccc3)CC2)cc1 (stereo unspecified) | 1.15 (inactive)
CSc1ccc(-c2c(C#N)c(N)nc3c2c(C)nn3-c2ccccc2)cc1 | 3.9 (active)
c1coc(-c2nc3nc4ccccc4n3nc2-c2ccco2)c1 | 0.92 (inactive)
CC(C)(C)OC(=O)c1c(N)n(CCCN2CCCC2=O)c2nc3ccccc3nc12 | 3.76 (active)

Structure (SMILES) | fluorescence fold increase
N#Cc1c2c(c(-c3ccccc3)[nH]c1=O)CCCC2 | 1.02 (inactive)
COc1ccc(OC)c(C(=O)CSc2nnc(-c3cccs3)o2)c1 | 3.64 (active)
CCn1ncc(C2=NOC(C(=O)N3CCN(c4ccccc4)CC3)C2)c1C (stereo unspecified) | 1.14 (inactive)
COc1ccc(NS(=O)(=O)c2ccc(NC(=O)C(C)(C(F)(F)F)C(F)(F)F)cc2)nn1 | 1.11 (inactive)
CSc1nc(O)c(Cc2ccccc2)c(=O)[nH]1 | 1.07 (inactive)
CC(=O)NC1=NC(=O)CS1 | 1.08 (inactive)
CC(C)(C)NC(=O)C(c1ccco1)N(Cc1ccc2c(c1)OCO2)C(=O)Cn1nnc2ccccc21 (stereo unspecified) | 1.1 (inactive)
O=C1CCCc2c1[nH]c1ccc(Br)cc21 | 1.13 (inactive)
O=C1CCCN1CCCNc1ncnc2c1[nH]c1ccccc12 | 2.27 (active)
COc1ccccc1NC(=O)CN1CCN(S(=O)(=O)c2ccc(Br)cc2)CC1 | 1 (inactive)
CCC(c1nnnn1Cc1ccco1)N(Cc1cc2cc(OC)ccc2[nH]c1=O)C1CCCCC1 (stereo unspecified) | 1.39 (inactive)
Cc1ccc(OCCCC(=O)N2CCOCC2)c(C)c1 | 1.13 (inactive)
c1ccc(CSc2nnc(-c3ccco3)n2Cc2ccccc2)cc1 | 1.15 (inactive)
O=C(NCCN1CCOCC1)[C@H](Cc1ccccc1)N1C(=O)c2ccccc2C1=O | 2.12 (active)
CCc1cc(=O)oc2cc(OCC(=O)N3CCCc4ccccc43)ccc12 | 1.26 (inactive)
CCOC(=O)c1oc2ccccc2c1NC(=O)c1cccs1 | 1.25 (inactive)
O=[n+]1c2c(n([O-])c3cc(Br)ccc31)CCC2 | 1.07 (inactive)
CC(C)n1c(C(O)c2ccccc2)nc2ccccc21 (stereo unspecified) | 1.13 (inactive)
CCN(CC(=O)NCc1cccs1)c1nnnn1-c1ccccc1 | 1.04 (inactive)
COc1cccc(-n2cc(C(=O)O)c3ccccc3c2=O)c1 | 1.36 (inactive)
O=c1oc2cc(O)ccc2cc1-c1ccc(F)cc1 | 3.81 (active)
CCOc1ccc(NC(=O)CCS(=O)(=O)c2cccc3nsnc23)cc1 | 1.08 (inactive)
CCCCOc1ccc(-c2ncc(C(=O)OCC)c(N)n2)cc1 | 1.17 (inactive)
N#Cc1nc(Cc2ccccc2)oc1NCCc1ccccc1 | 1.1 (inactive)

Structure (SMILES) | fluorescence fold increase
O=C(c1cccs1)N(C(=O)c1cccs1)c1ccccn1 | 1.09 (inactive)
CCCCNC(=O)c1c[nH]c2ccc(S(=O)(=O)Nc3ccc(OCC)cc3)cc2c1=O | 1.15 (inactive)
Cc1ccc(C(=O)NCC2CCCO2)o1 (stereo unspecified) | 1.14 (inactive)
CSc1nnc(-c2ccncc2)n1CCCN1CCCC1=O | 0.81 (inactive)
c1ccc2[nH]c(-c3nc4ccccc4[nH]3)nc2c1 | 2.21 (active)
CN1CCc2c(sc3c2c(NCc2ccco2)nc2nnnn23)C1 | 2.08 (active)
CC(C)Cn1c(CCC(=O)O)ccc1-c1cccs1 | 3.14 (active)
CCCCC(=O)Nc1ccc2c(c1)C(=O)NC2=O | 2.11 (active)
Cc1ccc(C(C)C)c(OCc2nnc(SCC(=O)Nc3nccs3)n2C)c1 | 1.13 (inactive)
O=C(NC1CCCC1)c1ccc(Br)s1 | 1.08 (inactive)
O=C(NC(Cc1ccccc1)C(=O)N1CCCC1C(=O)O)c1ccccc1 (stereo not drawn) (Bz-Phe-Pro-OH; configuration not given here) | 0.84 (inactive)
O=C(Nc1ncc2c(n1)CC(c1ccco1)CC2=O)c1ccc(Cl)cc1 (stereo unspecified) | 1.05 (inactive)
Cc1ccc(-c2c3c(=O)n(C)c(=O)n(C)c3cn2-c2ccccc2O)cc1 | 3.24 (active)
Cc1ccc(-n2nc3c(c2NC(=O)CCC2CCCCC2)CS(=O)C3)cc1 (stereo unspecified) | 1.14 (inactive)
CC1(C)Oc2ccc3ccc(=O)oc3c2/C(=C/NCCO)C1=O | 1.05 (inactive)
COc1cc(NS(=O)(=O)c2ccc(NC(C)=O)cc2)cc(OC)c1 | 1.13 (inactive)
COc1cc2ccccc2cc1C(=O)Nc1ccc(S(=O)(=O)Nc2cc(C)on2)cc1 | 1.32 (inactive)
Cc1onc(-c2ccccc2)c1C(=O)N1CCOCC1 | 1.04 (inactive)
CCN1CCN(Cc2c(O)ccc3c(=O)c(-c4ccc(OC)c(OC)c4)c(C(F)(F)F)oc23)CC1 | 1.18 (inactive)
CCn1c(=N)c(S(=O)(=O)c2ccc(F)cc2)cc2c(=O)n3ccccc3nc21 | 3.45 (active)
CCOC(=O)c1c(NC(=O)c2cccs2)sc(C)c1C | 1.74 (inactive)
CCc1nnc(NC(=O)c2c(O)c3c([nH]c2=O)CCCC3)s1 | 1.12 (inactive)
COc1ccc2c3c(c(=O)oc2c1OCC(=O)C(C)(C)C)CCCC3 | 2.12 (active)
CCOc1cc(NC(=O)c2ccco2)c(OCC)cc1NC(=O)COc1ccccc1 | 3.91 (active)
